Reference: PubChem BioAssay (NCATS)
A number with no mark means an inactive call. Inconclusive results are not listed. Where a call stands in place of a potency, no number is given. Active and inactive are the calls of the source. Unless noted, calls come from the whole dose curve; as a rule, active = well fitted curve in the direction sought with a large enough effect; inconclusive = small, poorly fitted or top-dose-only effect, or another doubt; inactive = no such curve, though single readings can be large; an effect the other way counts as inactive or inconclusive.

Tests used:
[1] = molecular target: 3',5'-cyclic-AMP phosphodiesterase 4B (Homo sapiens) (UniProt Q07343); assay: qHTS Assay for Inhibitors of PDE-IV (AID 607; active = well fitted activation curve with a large enough effect in the main read-out, with a control signal flat, not every such curve was filed as active)
Method in brief: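 HEK293 ACTOne cells with CNG channel (1000/well), endogenous PDE4; membrane potential dye, compounds up to 22.9 uM final. Fluorescence Ex 535/Em 590; RO 20-1724 (100 uM final) as reference.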

[2] = molecular target: Cytochrome P450 3A4 (Homo sapiens) (UniProt P08684); assay: qHTS Assay for Activators of Cytochrome P450 3A4 (AID 885); note: nearly all actives have a fitted effect of over 65% in size
Method in brief: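 Human CYP3A4 dealkylates Luciferin-PPXE to luciferin, which luciferase detection converts to light. Substrate was at its KM (25uM), buffer 200mM KPO4, reaction 60 min at RT.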

[3] = molecular target: Cytochrome P450 2D6 (Homo sapiens) (UniProt P10635); assay: qHTS Assay for Inhibitors and Substrates of Cytochrome P450 2D6 (AID 891); note: nearly all actives have a fitted effect of over 60% in size; note: potency is the fitted concentration of half-maximal effect;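 for activity change, negative = inhibition: luciferin methyl ether substrate demethylated by CYP2D6 with NADPH regeneration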
Method in brief: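 Luminescent read-out of luciferin formed by 5 nM human CYP2D6 demethylating 30 uM Luciferin-ME EGE (Km level) over 60 min at room temperature after NADPH regeneration addition. Data normalized to full inhibition by 1.43 uM quinidine.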

[4] = S16 Schwann cell PMP22 intronic element beta-lactamase assay (AID 624044; calls by dose curve; note: nearly all actives have a fitted effect of over 15% in size)
Method in brief: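 Beta-lactamase reporter under a PMP22 intronic regulatory element in stable S16 rat Schwann cells; 24 h compound exposure. 460 nm blue signal normalized between DMSO (0%) and potassium clavulanate, with 535 nm FRET tracking viability; curves classed by r2 and response.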

CP203 = assay: qHTS profiling for inhibitors of Plasmodium falciparum proliferation (AID 504749); note: nearly all actives have a fitted effect of over 60% in size; note: potency is the fitted concentration of half-maximal effect; settings: P. falciparum in erythrocytes, SYBR Green DNA, 72 h; series mostly up to 12.8 µM
Method in brief: (§1)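 Quantitative HTS: compounds pinned into medium, infected erythrocytes added (0.3% parasitemia, 2.5% hematocrit), 72 h culture at 37 C under 5% CO2. Saponin/Triton lysis with SYBR Green I, overnight RT, then fluorescence read.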

CP260 = assay: as above; settings: P. falciparum in erythrocytes, SYBR Green DNA, 72 h; series mostly up to 12.8 µM
Method in brief: as §1

CP265 = assay: as above; settings: P. falciparum in erythrocytes, SYBR Green DNA, 72 h; series mostly up to 12.8 µM
Method in brief: as §1

CP335 = assay: as above; settings: P. falciparum in erythrocytes, SYBR Green DNA, 72 h; series mostly up to 12.8 µM
Method in brief: as §1

DFO2036 = assay: as above; settings: P. falciparum in erythrocytes, SYBR Green DNA, 72 h; series mostly up to 12.8 µM
Method in brief: as §1

[5] = molecular target: Cytochrome P450 1A2 (Homo sapiens) (UniProt P05177); assay: p450-cyp1a2 (AID 410; calls by dose curve; note: potency is the fitted concentration of half-maximal effect)
Method in brief: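 O-Demethylation of luciferin 6' methyl ether by human CYP1A2 is monitored as luciferase luminescence. Substrate sits at Km (100uM); enzyme is 20nM. Values are scaled to 57 uM furafylline as maximal inhibition.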

[6] = Stat Signaling Pathway (AID 446; active = well fitted curve in either direction with a large enough effect, not every such curve was filed as active;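 note: ME-180 cervical cancer cells given 40 pM IL-6 alongside compound; SIE-controlled beta-lactamase reporter measured as 460/530 nm FRET emission ratio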)
Method in brief: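 Normalization used AC90 stimulation (300 pM IL-6) and AC90 inhibition (125 nM pan-JAK inhibitor at 40 pM IL-6). The underlying signal is SIE-driven beta-lactamase in ME-180 cells after 5 h IL-6 exposure with compound.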

[7] = S16 Schwann cell viability assay (CellTiter-Glo assay) (AID 624031);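 note: native untransfected S16 rat Schwann cells; nearly all actives have a fitted effect of over 70% in size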
Method in brief: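 Counter-screen for cytotoxicity: parental S16 rat Schwann cells lacking the PMP22 reporters, treated 24 h with compound, viability from cellular ATP by CellTiter-Glo luminescence, normalized to DMSO (0%) and no-cell wells.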

[8] = S16 Schwann cell PMP22 intronic element firefly luciferase assay (AID 624032); note: nearly all actives have a fitted effect of over 30% in size
Method in brief: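 Rat S16 Schwann cells stably carrying a PMP22 intronic element-driven Fluc reporter were seeded overnight, then exposed to compounds for 24 h at 37 °C. Luminescence was normalized to PTC124 (positive control) and DMSO (0% activity).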

DIV14 = assay: qHTS profiling for inhibitors of Plasmodium falciparum proliferation (AID 504749); note: nearly all actives have a fitted effect of over 60% in size; note: potency is the fitted concentration of half-maximal effect; settings: P. falciparum in erythrocytes, SYBR Green DNA, 72 h; series mostly up to 12.8 µM
Method in brief: as §1

W2 = assay: as above; settings: P. falciparum in erythrocytes, SYBR Green DNA, 72 h; series mostly up to 12.8 µM
Method in brief: as §1

[9] = NFAT Signaling Pathway (AID 444; active = well fitted curve in either direction with a large enough effect, not every such curve was filed as active;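 note: carbachol stimulus at about its EC50 of 1 µM final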); settings: Jurkat NFAT-bla M1, carbachol, beta-lactamase ratio, 5 h; at 17.2 µM (top of the series) unless noted
Method in brief: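 Jurkat cells carrying an NFAT-driven β-lactamase reporter and co-transfected muscarinic M1 receptor were treated with compound plus carbachol (1 uM final, an EC50 level) for 5 h at 37 °C. CCF4 loading followed for 1 h at RT; 460/530 nm ratio gave %activity.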

[10] = molecular target: Cytochrome P450 3A4 (Homo sapiens) (UniProt P08684); assay: qHTS Assay for Inhibitors and Substrates of Cytochrome P450 3A4 (AID 884); note: nearly all actives have a fitted effect of over 50% in size; note: potency is the fitted concentration of half-maximal effect
Method in brief: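 Luminescent readout of luciferin produced by CYP3A4 (20 nM) dealkylation of Luciferin-PPXE, 25 uM (its KM). NADPH-driven reaction ran 60 min at RT after 10 min compound preincubation; data scaled to 57 uM ketoconazole as 100% inhibition.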

[11] = Confirmation and Secondary Assay for Modulators of Hemoglobin Beta Chain Splicing at IVS2 654 locus (AID 910);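 note: per-well total GFP intensity by laser scanning cytometry after 2-day treatment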
Method in brief: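 HeLa cells stably carrying EGFP interrupted by mutant beta-globin IVS2-654 intron (CMV-driven) were treated with compound for 2 days at 37C; corrected splicing was scored as total peak GFP intensity per well (488 nm excitation, 500-520 nm emission).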

[12] = Confirmation and Secondary Assay for Modulators of Hemoglobin Beta Chain Splicing at IVS2 705 locus (AID 930);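 note: HeLa cells stably expressing the EGFP-705 splicing reporter; GFP fluorescence per well restored by corrected splicing of the IVS2-705 intron in EGFP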
Method in brief: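 First, HeLa EGFP-705 cells are seeded at 500/well in Optimem with 2% FCS and left overnight. Next, compound or DMSO is added for 2 days. Finally wells are laser-scanned and total peak GFP intensity scored.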

Chain of 3',5'-cyclic-AMP phosphodiesterase 4B (Homo sapiens) (Q07343 whole entry, looked up): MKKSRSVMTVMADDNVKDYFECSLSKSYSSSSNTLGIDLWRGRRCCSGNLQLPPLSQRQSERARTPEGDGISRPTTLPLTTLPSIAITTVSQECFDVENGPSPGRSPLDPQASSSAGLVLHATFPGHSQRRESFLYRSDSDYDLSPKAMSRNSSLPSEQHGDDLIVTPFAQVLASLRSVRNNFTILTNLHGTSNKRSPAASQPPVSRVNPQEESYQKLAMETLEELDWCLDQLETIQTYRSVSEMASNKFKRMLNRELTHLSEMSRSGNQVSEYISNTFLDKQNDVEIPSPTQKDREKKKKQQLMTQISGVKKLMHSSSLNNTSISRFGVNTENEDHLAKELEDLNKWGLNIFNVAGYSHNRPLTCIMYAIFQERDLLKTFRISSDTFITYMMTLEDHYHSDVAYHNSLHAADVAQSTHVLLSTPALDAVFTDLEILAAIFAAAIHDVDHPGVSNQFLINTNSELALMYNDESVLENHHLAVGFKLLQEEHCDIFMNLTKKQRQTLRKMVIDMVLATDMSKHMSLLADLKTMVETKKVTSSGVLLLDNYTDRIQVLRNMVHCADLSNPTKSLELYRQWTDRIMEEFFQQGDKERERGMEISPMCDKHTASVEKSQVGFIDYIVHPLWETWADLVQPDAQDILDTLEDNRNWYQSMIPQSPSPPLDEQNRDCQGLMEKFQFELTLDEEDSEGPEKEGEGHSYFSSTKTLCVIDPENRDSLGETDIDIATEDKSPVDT
Chain of Cytochrome P450 2D6 (Homo sapiens) (P10635 whole entry, looked up): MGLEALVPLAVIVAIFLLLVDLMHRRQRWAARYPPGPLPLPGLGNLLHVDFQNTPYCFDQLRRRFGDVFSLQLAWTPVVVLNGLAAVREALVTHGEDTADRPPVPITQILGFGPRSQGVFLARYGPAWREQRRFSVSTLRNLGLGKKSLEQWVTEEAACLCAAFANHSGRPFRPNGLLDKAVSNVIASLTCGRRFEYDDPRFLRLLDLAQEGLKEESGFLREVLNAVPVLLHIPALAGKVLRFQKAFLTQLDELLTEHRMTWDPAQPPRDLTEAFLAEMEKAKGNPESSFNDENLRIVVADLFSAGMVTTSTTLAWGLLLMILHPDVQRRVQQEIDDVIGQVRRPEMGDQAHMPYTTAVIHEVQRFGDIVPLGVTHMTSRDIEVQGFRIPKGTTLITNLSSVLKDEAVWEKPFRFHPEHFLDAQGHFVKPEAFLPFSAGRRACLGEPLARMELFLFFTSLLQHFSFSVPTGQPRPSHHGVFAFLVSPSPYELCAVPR
Chain of Cytochrome P450 1A2 (Homo sapiens) (P05177 whole entry, looked up): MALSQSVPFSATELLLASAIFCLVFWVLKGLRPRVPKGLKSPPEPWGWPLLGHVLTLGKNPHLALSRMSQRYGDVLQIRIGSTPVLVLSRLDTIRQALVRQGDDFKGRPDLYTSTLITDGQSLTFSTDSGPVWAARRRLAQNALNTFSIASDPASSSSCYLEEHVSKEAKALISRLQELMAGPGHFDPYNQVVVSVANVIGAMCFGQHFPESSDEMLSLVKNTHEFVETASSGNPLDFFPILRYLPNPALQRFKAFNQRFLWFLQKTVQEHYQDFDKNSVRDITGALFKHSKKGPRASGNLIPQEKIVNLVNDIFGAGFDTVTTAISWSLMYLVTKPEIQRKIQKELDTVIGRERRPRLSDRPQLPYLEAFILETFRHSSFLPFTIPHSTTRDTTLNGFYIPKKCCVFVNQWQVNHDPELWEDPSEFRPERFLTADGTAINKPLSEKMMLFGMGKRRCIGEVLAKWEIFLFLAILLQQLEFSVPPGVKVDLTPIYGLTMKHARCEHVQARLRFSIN
Chain of Cytochrome P450 3A4 (Homo sapiens) (P08684 whole entry, looked up): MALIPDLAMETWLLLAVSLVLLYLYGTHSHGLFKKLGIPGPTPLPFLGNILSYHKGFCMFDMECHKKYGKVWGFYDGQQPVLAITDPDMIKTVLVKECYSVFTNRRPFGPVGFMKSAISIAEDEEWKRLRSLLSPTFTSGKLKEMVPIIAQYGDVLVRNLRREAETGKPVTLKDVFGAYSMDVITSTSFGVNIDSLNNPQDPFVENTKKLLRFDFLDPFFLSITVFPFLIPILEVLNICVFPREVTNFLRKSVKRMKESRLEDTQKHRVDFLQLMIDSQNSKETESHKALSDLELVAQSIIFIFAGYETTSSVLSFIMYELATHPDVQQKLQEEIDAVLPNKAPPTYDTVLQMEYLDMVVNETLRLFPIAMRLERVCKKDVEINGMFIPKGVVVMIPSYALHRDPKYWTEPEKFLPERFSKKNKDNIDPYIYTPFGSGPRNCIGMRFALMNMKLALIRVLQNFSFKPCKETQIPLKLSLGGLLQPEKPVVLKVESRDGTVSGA

## COc1ccc2c(c1)N(C[C@@H](C)CN(C)C)c1ccccc1S2
[1]
  outcome: inactive
[2]
  Potency: inactive
[3]
  Potency: 0.0631 µM (active)
[4]
  Potency: inactive
CP203
  Potency: inactive
CP260
  Potency: inactive
CP265
  Potency: inactive
CP335
  Potency: inactive
DFO2036
  Potency: inactive

## CCN(CC)[C@@H](C)CN1c2ccccc2Sc2ccccc21
[5]
  Potency: 0.501 µM (active)
[6]
  outcome: inactive
[1]
  outcome: inactive
[3]
  Potency: 0.158 µM (active)
[7]
  outcome: inactive
[8]
  Potency: inactive
[4]
  Potency: inactive

## Cc1ccnc(N)c1
[5]
  Potency: inactive

## CC=C(/C(=C/C)c1ccc(O)cc1)c1ccc(O)cc1
[5]
  Potency: 15.8 µM (active)
[6]
  outcome: inactive
[1]
  outcome: inactive
[2]
  Potency: inactive
[7]
  outcome: inactive
[8]
  Potency: inactive
[4]
  Potency: inactive
CP203
  Potency: inactive
CP260
  Potency: inactive
CP265
  Potency: inactive
CP335
  Potency: inactive
DIV14
  Potency: inactive
W2
  Potency: inactive

## CCOC(=O)Oc1c(OC)cc(C(=O)O[C@H]2C[C@H]3CN4CCc5c([nH]c6cc(OC)ccc56)[C@@H]4C[C@H]3[C@@H](C(=O)OC)[C@@H]2OC)cc1OC
[5]
  Potency: inactive
[9]
  activity change, negative = inhibition: -2.78%
[6]
  outcome: inactive
[1]
  outcome: inactive
[4]
  Potency: inactive
CP260
  Potency: 2.51 µM (active)
DIV14
  Potency: 5.73 µM (active)
W2
  Potency: 2.56 µM (active)

## CCC(C)(C)C(=O)O[C@@H]1C[C@H](C)C=C2C=C[C@H](C)[C@@H](CC[C@H]3C[C@@H](O)CC(=O)O3)[C@H]21
[9]
  activity change, negative = inhibition: 7.6%
[6]
  outcome: inactive
[8]
  Potency: inactive
[4]
  Potency: inactive
CP203
  Potency: inactive
CP260
  Potency: inactive
CP265
  Potency: inactive
DFO2036
  Potency: inactive
DIV14
  Potency: inactive

## COc1cccc(-c2nc(NCCc3c[nH]c4ccc(OC)cc34)c3ccccc3n2)c1
[5]
  Potency: 1.58 µM (active)
[10]
  Potency: 2 µM (active)
[2]
  Potency: inactive
[11]
  Potency: inactive
[12]
  Potency: inactive

## CC[C@H](C(=O)[C@H](C)[C@H](O)[C@H](C)CCc1ccc(C)c(O)c1C(=O)O)[C@H]1O[C@](CC)([C@@H]2CC[C@@](O)(CC)[C@H](C)O2)C[C@H]1C
[1]
  outcome: inactive
[2]
  Potency: inactive

## CC1(C)OC2CC(=O)OC[C@@]23C1CC(=O)[C@]1(C)C3CC[C@@]2(C)C(c3ccoc3)OC(=O)C3O[C@@]321 (stereo partly specified)
[11]
  Potency: inactive
[12]
  Potency: inactive
[7]
  outcome: inactive
[8]
  Potency: inactive
CP203
  Potency: inactive
CP260
  Potency: inactive
CP265
  Potency: inactive
CP335
  Potency: inactive
DFO2036
  Potency: inactive
DIV14
  Potency: inactive

## COc1ccc2cc(C(C)CO)ccc2c1 (stereo unspecified)
[10]
  Potency: inactive
[11]
  Potency: inactive
[12]
  Potency: inactive
[8]
  Potency: inactive
[4]
  Potency: inactive
CP203
  Potency: inactive
CP260
  Potency: inactive
CP265
  Potency: inactive
CP335
  Potency: inactive
DFO2036
  Potency: inactive
DIV14
  Potency: inactive
W2
  Potency: inactive

## COc1c(O)cc(O)cc1O
[2]
  Potency: inactive
[11]
  Potency: inactive
[12]
  Potency: inactive

## COC(=O)N/N=C/C1=C[N+](=O)c2ccccc2[N+]1=O
[10]
  Potency: inactive
[11]
  Potency: inactive
[12]
  Potency: inactive
[8]
  Potency: inactive
[4]
  Potency: inactive
CP260
  Potency: inactive
CP265
  Potency: inactive
CP335
  Potency: inactive
DIV14
  Potency: inactive

## CC1=C(CCC(=O)O)c2cc3nc(cc4[nH]c(cc5[nH]c(cc1n2)c(C)c5C(C)O)c(C)c4C(C)O)C(C)=C3CCC(=O)O (stereo unspecified)
[11]
  Potency: inactive
[12]
  Potency: inactive

## O=C1OC(CO)C(O)C(O)C1O (stereo unspecified)
[10]
  Potency: inactive
[12]
  Potency: inactive
[7]
  outcome: inactive
[8]
  Potency: inactive
[4]
  Potency: inactive
CP203
  Potency: inactive
CP260
  Potency: inactive
CP265
  Potency: inactive
CP335
  Potency: inactive
DFO2036
  Potency: inactive
DIV14
  Potency: inactive
W2
  Potency: inactive

## CC1(C)SC2C(N3C(=O)C(c4ccccc4)NC3(C)C)C(=O)N2C1C(=O)O (stereo unspecified)
[10]
  Potency: inactive
[11]
  Potency: inactive
[12]
  Potency: inactive
[8]
  Potency: inactive
CP203
  Potency: inactive
CP260
  Potency: inactive
CP265
  Potency: inactive
CP335
  Potency: inactive
DFO2036
  Potency: inactive
DIV14
  Potency: inactive
W2
  Potency: inactive

## C/C(=C\CNc1ncnc2nc[nH]c12)CO
[1]
  outcome: inactive
[10]
  Potency: inactive
[3]
  Potency: inactive

## CC(C)=CCC[C@](C)(O)C1CC=C(C)CC1 (stereo partly specified)
[11]
  Potency: inactive
[12]
  Potency: inactive
[7]
  outcome: inactive
[8]
  Potency: inactive
CP203
  Potency: inactive
CP260
  Potency: inactive
CP265
  Potency: inactive
CP335
  Potency: inactive
DIV14
  Potency: inactive
W2
  Potency: inactive

## COc1ccc2cc1Oc1ccc(cc1)CC1c3c(cc4c(c3Oc3cc5c(cc3OC)CCN(C)C5C2)OCO4)CCN1C (stereo unspecified)
[11]
  Potency: inactive
[12]
  Potency: inactive
[8]
  Potency: inactive
CP203
  Potency: 12 µM (active)
CP260
  Potency: 4.47 µM (active)
CP265
  Potency: 8.91 µM (active)
CP335
  Potency: 6.01 µM (active)
DFO2036
  Potency: 7.94 µM (active)
DIV14
  Potency: 5.36 µM (active)
W2
  Potency: 1.9 µM (active)
